Screening results deposited in PubChem BioAssay by National Center for Advancing Translational Sciences (NCATS).
This is a sample that favours compounds with a hit; in the whole collection about 8.9% have one here.
HPGD block – qHTS Assay for Inhibitors of HPGD (15-Hydroxyprostaglandin Dehydrogenase). Potency, µM, hits mostly inhibitors. actives 4.3% (n = 150,000). 15-hydroxyprostaglandin dehydrogenase [NAD(+)] (Homo sapiens), P15428. purified HPGD, NADH fluorescence kinetic, PGE2 substrate; active = well fitted inhibition curve with a large enough effect, not every such curve was filed as active; inconclusive = small, poorly fitted or top-dose-only effect, or another doubt; inactive = no such curve, though single readings can be large or run the other way
Target sequence (P15428 whole entry, looked up): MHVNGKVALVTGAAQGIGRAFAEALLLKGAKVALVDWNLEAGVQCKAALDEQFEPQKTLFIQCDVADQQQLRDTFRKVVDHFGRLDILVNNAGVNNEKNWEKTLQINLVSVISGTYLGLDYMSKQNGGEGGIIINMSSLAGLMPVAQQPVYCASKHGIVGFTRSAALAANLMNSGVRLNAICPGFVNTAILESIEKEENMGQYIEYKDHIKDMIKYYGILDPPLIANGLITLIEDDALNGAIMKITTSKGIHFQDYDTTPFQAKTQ
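NADH formation kinetics: reaction with 30 uM PGE2 and 1 mM NAD+ (final), 20 nM enzyme, Tris-HCl pH 8 with Tween 20, after 15 min compound preincubation at room temperature. Fluorescence change, last versus first of five reads.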
IMPase cell inh – qHTS Assay for Identifying the Cell-Membrane Permeable IMPase Inhibitors; Inositol monophosphatase 1 (Rattus norvegicus), P97697; CHO-M1 cells, IP1 accumulation, HTRF TR-FRET ratio; inhibition (IP1 accumulation), % at 46.1 µM; 120,000 tested, under 10 active; active = well fitted curve in the direction sought with a large enough effect in the signal ratio, not every such curve was filed as active; inconclusive = small, poorly fitted or top-dose-only effect, or a change in a side signal; inactive = no such curve, though single readings can be large or run the other way; the % refers to the signal ratio;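 also: cells stimulated with carbachol in lithium chloride buffer; higher means more IMPase inhibition seen as more IP1 and lower FRET ratio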
Target sequence (P97697 whole entry, looked up): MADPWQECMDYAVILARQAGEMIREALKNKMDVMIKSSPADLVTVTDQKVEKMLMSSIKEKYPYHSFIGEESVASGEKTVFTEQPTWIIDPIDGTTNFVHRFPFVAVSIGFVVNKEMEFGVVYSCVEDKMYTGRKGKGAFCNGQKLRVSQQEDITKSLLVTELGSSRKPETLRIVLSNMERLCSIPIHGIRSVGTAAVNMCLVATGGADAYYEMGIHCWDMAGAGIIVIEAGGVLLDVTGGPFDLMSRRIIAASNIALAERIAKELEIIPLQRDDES
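CHO-M1 cells (CHO stably expressing M1 receptor), compound up to 46 uM final, stimulated with carbachol (50 uM as added) in buffer with 50mM LiCl, pH 7.4, 30 min at 37C. Cytosolic IP1 read by TR-FRET; AC50 from Hill fits.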
12-hLO inh – qHTS Assay for Inhibitors of 12-hLO (12-human lipoxygenase); Polyunsaturated fatty acid lipoxygenase ALOX12 (Homo sapiens), P18054; purified 12-hLO, xylenol orange hydroperoxide absorbance; Potency, µM (titrated, usually from 57.1 µM), actives largely listed as inhibitors; actives 0.12% (n = 150,000); also: nearly all actives have a fitted effect of over 55% in size
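Lipoxygenase turnover measured by absorbance at 573 and 405 nm after Fe-XO development. Human 12hLO 150 nM, arachidonate 40 uM, pH 7.0 Hepes buffer with detergent; 15 min compound preincubation, 30 min reaction.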
IMPase Li cell – qHTS Assay for Identifying the Cell-Membrane Permeable IMPase Inhibitors: Potentiation with Lithium; CHO-M1 cells, IP1 TR-FRET (IP-One), carbachol + lithium; Potency, µM (titrated, usually from 59.4 µM), usual class: inhibitors; actives 0.35% (n = 210,000);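 also: IP1 builds up when IMPase is blocked and the TR-FRET signal falls; nearly all actives have a fitted effect of over 50% in size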
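IP1 accumulation measured by competitive TR-FRET in lysed CHO-M1 cells after 30 min compound exposure at 37C, with a small lithium addition to potentiate weak responses. Hill-equation AC50 from ratio and donor-channel data.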
ALDH1A1 inh – qHTS Assay for Inhibitors of Aldehyde Dehydrogenase 1 (ALDH1A1) | Aldehyde dehydrogenase 1A1 (Homo sapiens), P00352 | Purified ALDH1A1, NADH fluorescence, propionaldehyde substrate | Potency, µM (doses to about 75.3 µM), actives largely listed as inhibitors | actives 7.3% (n = 220,000); active = well fitted inhibition curve with a large enough effect, not every such curve was filed as active; inconclusive = small, poorly fitted or top-dose-only effect, or another doubt; inactive = no such curve, though single readings can be large or run the other way
NPSR antagonist – qHTS Assay for Antagonists of the Neuropeptide S Receptor: cAMP Signal Transduction; Q6W5P4; CHO-NPSR cells, cAMP TR-FRET, antagonist mode; Potency, µM (series often up to 38.3 µM), hits mostly inhibitors; actives 1% (n = 220,000); also: nearly all actives have a fitted effect of over 50% in size
Numbers stand for hits. Unless noted, calls follow the shape of the dose curve; as a rule, active = well fitted curve in the direction sought with a large enough effect; inconclusive = small, poorly fitted or top-dose-only effect, or another doubt; inactive = no such curve, though single readings can be large; an effect the other way counts as inactive or inconclusive.

Screening CC(C(=O)Nc1cccc(S(=O)(=O)N2CCOCC2)c1)N1CCN(C/C=C/c2ccccc2)CC1 (centres undefined) returned IMPase Li cell inactive, ALDH1A1 inh inactive and NPSR antagonist inactive.
`COc1ccc(S(=O)(=O)NCCOc2ccccc2)cc1-n1cnnn1` gave IMPase Li cell inactive, ALDH1A1 inh 8.9µM and NPSR antagonist inactive.
COCCNC(=S)Nc1ccc(Cl)c(Cl)c1 was read as IMPase Li cell inactive, ALDH1A1 inh inactive and NPSR antagonist inactive.
O=C(Nc1ccc(Cl)cc1F)c1ccccc1Br was read as HPGD block 16µM, 12-hLO inh inactive, IMPase Li cell inactive, ALDH1A1 inh inactive and NPSR antagonist inactive.
For O=C(OCC(=O)N1CCN(C(=O)c2ccco2)CC1)c1ccccc1 the results were IMPase Li cell inactive, ALDH1A1 inh inconclusive and NPSR antagonist inactive.
For CN(Cc1cnccn1)Cc1c(C(=O)N2CCc3ccccc3C2)nc2ccc(Cl)cn12 the results were IMPase Li cell inactive, ALDH1A1 inh 17.8µM and NPSR antagonist inactive.
O=C(O)c1ccccc1C(c1ccc(O)cc1)c1ccc(O)cc1 was read as HPGD block inactive, 12-hLO inh inactive, IMPase Li cell inactive and ALDH1A1 inh 28µM.
Screening Cc1onc(-c2ccccc2)c1C(=O)NC(=S)NNC(=O)c1cccnc1 returned HPGD block inactive, 12-hLO inh inactive, IMPase Li cell inactive, ALDH1A1 inh inconclusive and NPSR antagonist inactive.
Cc1[nH]n(-c2ccccc2)c(=O)c1C(c1cccc([N+](=O)[O-])c1)c1c(C)[nH]n(-c2ccccc2)c1=O was read as HPGD block 31.6µM, 12-hLO inh inactive, IMPase Li cell inactive, ALDH1A1 inh inconclusive and NPSR antagonist inactive.
`Cc1cccc(Cn2c(SCC(=O)Nc3ccccc3)nc3c2c(=O)[nH]c(=O)n3C)c1` gave HPGD block 22µM, IMPase cell inh inactive, 12-hLO inh inactive, IMPase Li cell inactive, ALDH1A1 inh inconclusive and NPSR antagonist inactive.
`Cc1ccccc1NS(=O)(=O)c1ccc(F)cc1` gave HPGD block inactive, IMPase cell inh inactive, 12-hLO inh inactive, IMPase Li cell inactive, ALDH1A1 inh inactive and NPSR antagonist inactive.
Screening Cc1ccc(/C=C/c2nc3ccccc3[nH]2)o1 returned IMPase Li cell inactive, ALDH1A1 inh inconclusive and NPSR antagonist inconclusive.
`Cc1ccc2nc(NC(=O)c3ccco3)sc2c1` gave HPGD block inactive, IMPase cell inh inactive, 12-hLO inh inactive, IMPase Li cell inactive, ALDH1A1 inh inactive and NPSR antagonist inactive.
For CCN(CC)S(=O)(=O)c1ccc(-c2nnc(SCC(=O)c3ccc(OC)cc3)o2)cc1 the results were HPGD block inactive, IMPase cell inh inactive, 12-hLO inh inactive, IMPase Li cell inactive, ALDH1A1 inh 0.35µM and NPSR antagonist inactive.
Screening COc1ccc(N2CCN(C(=O)CCNC(=O)c3ccc(C(C)(C)C)cc3)CC2)cc1 returned IMPase Li cell inactive, ALDH1A1 inh inconclusive and NPSR antagonist inactive.
Screening O=C(Nc1ccc(-c2noc(CCc3ccccc3)n2)cc1)c1ccco1 returned HPGD block 25.1µM, IMPase cell inh inactive, 12-hLO inh inactive, IMPase Li cell inactive, ALDH1A1 inh inconclusive and NPSR antagonist inactive.
Screening CCN(CC)C(=O)CSc1nc2ccc(NC(=O)CSc3nnc(COc4ccccc4C)n3C)cc2s1 returned HPGD block 20µM, IMPase cell inh inactive, 12-hLO inh inactive, IMPase Li cell inactive, ALDH1A1 inh inconclusive and NPSR antagonist inactive.
Screening COc1cccc(NC(=O)Nc2cccs2)c1 returned HPGD block inactive, IMPase cell inh inactive, 12-hLO inh inactive, IMPase Li cell inactive, ALDH1A1 inh inconclusive and NPSR antagonist inactive.
For CCCn1c(SCC(=O)c2cc(OC)ccc2OC)nnc1-c1ccco1 the results were HPGD block inactive, IMPase cell inh inactive, 12-hLO inh inactive, IMPase Li cell inactive, ALDH1A1 inh inactive and NPSR antagonist inactive.
c1ccc(-n2nnnc2SCc2cn3ccccc3n2)cc1 was read as HPGD block inactive, IMPase cell inh inactive, 12-hLO inh inactive, IMPase Li cell inactive, ALDH1A1 inh 4µM and NPSR antagonist inactive.
Screening Cc1ccc2nc(N(CCN(C)C)C(=O)/C=C/c3cccs3)sc2c1 returned HPGD block inactive, 12-hLO inh inactive, IMPase Li cell inactive, ALDH1A1 inh inactive and NPSR antagonist inactive.
For CCN1CCc2c(OCC(=O)N3CCCc4ccccc43)cccc2C1=O the results were IMPase Li cell inactive, ALDH1A1 inh inactive and NPSR antagonist inactive.
CC(C)=N/N=C1/NC(=O)C(CC(=O)Nc2cc(Cl)ccc2C)S1 (centres undefined) was read as HPGD block inactive, 12-hLO inh inactive, IMPase Li cell inactive, ALDH1A1 inh inactive and NPSR antagonist inactive.
For CCC(C)NC(=O)c1ccccc1NC(=O)CN(c1cc(C)ccc1OC)S(C)(=O)=O (centres undefined) the results were IMPase Li cell inactive, ALDH1A1 inh inactive and NPSR antagonist inactive.
COc1cc(S(=O)(=O)N2CCCCCC2)c(OC)cc1Br was read as HPGD block inactive, IMPase cell inh inactive, 12-hLO inh inactive, IMPase Li cell inactive, ALDH1A1 inh inactive and NPSR antagonist inactive.
Screening O=C(Nc1ccc(F)cc1)Nc1cc(S(=O)(=O)N2CCOCC2)ccc1N1CCCC1 returned IMPase Li cell inactive, ALDH1A1 inh inactive and NPSR antagonist inactive.
COc1ccc(NC(=O)c2c(NC(=O)CNCC(C)C)sc3c2CCC3)c(OC)c1 was read as IMPase Li cell inconclusive, ALDH1A1 inh inconclusive and NPSR antagonist inactive.
COC(=O)c1cc(=O)n(Cc2ccc3c(c2)OCO3)c(=Nc2ccccc2)s1 was read as HPGD block inactive, IMPase cell inh inactive, 12-hLO inh inactive, IMPase Li cell inactive, ALDH1A1 inh 0.63µM and NPSR antagonist inconclusive.
